Reference: PubChem BioAssay
Several values for one entry are separate records, joined by “and”; a condition that tells them apart may be missing. Equal entries are not always repeated. Activity calls are given as the source filed them.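 How the source made its calls, unless noted: active means compounds whose cell count with miR-34 switched on is under 0.7 times the count with it off; inactive means the rest.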

Key:
[1] = viability loss with induced miR-34 in A549 – imaging, A549 dox-inducible miR-34, nuclei and caspase counts, primary screen (AID 1347080); details: A549 miR-34 inducible, Hoechst nuclei count, 48 h; further: test concentration not given here
[2] = MELAS cybrid and Rieske KO viability enhancers – cell-based, MELAS cybrids, Rieske KO mouse fibroblasts, CellTiter-Glo, primary screen (AID 1508586;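 active means mean z-score across replicates of 1.96 or higher in either the MELAS or the Rieske mutant cell line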;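 further: test concentration not given here; z relative to plate mean and SD of compound and empty wells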); details: low glucose
[3] = galactose survival enhancers in mitochondrial complex I cybrids – cell-based, galactose medium, ATP luminescence, primary screen (AID 1645843;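 active means z-score of at least 1.8 in each of two replicates, scored against plate mean and spread of sample wells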;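 further: positive z means more ATP and so rescue of galactose-driven cybrid death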); details: complex I mutant cybrid cells, 72 h, stronger effect = higher value
[4] = stronger effect = lower value, cell number ratio, induced over uninduced
[5] = measured here: relative caspase fold change +Dox/-Dox
[6] = measured here: total cells with miR-34 induction, stronger effect = lower value
[7] = measured here: total cells without miR-34 induction
[8] = MELAS cybrid survival, CellTiter-Glo 48 h, stronger effect = higher value
[9] = Rieske KO mouse fibroblast survival, CellTiter-Glo 72 h

Row | Structure (SMILES) | fold change [1, 4] | fold change [1, 5] | cell count [1, 6] | cell count [1, 7] | z-score [2, 8] | z-score [2, 9] | z-score [3]
1 | Nc1ccn(C2OC(CO)C(O)C2O)c(=O)n1 (stereo unspecified) | 1.14 (inactive) and 0.906 (inactive) | 0.982 and 0.86 | 2260 and 7940 | 1990 and 8760 | -0.137 (inactive) | -0.441 | -1.19 (inactive)
2 | O=C(O)CC(O)CC(O)C=Cc1c(C2CC2)nc2ccccc2c1-c1ccc(F)cc1 (stereo unspecified) | 0.905 (inactive) and 0.948 (inactive) | 0.849 and 0.847 | 771 and 1550 | 852 and 1630 | 1.33 (inactive) | -0.125 | -1.86 (inactive)
3 | Cn1c(=O)ccc2ccccc21 | 0.892 (inactive) | 0.453 | 8490 | 9520 | -0.16 (inactive) | 0.0614 | 0.32 (inactive)
4 | CCn1ncc(NC(=O)Cn2ccc(-c3ncnn3C)n2)n1 | 0.85 (inactive) | 1.24 | 8780 | 10300 | 0.204 (inactive) | -0.374 | -0.5 (inactive)
5 | Cc1ccc(-c2ncnc3scc(C)c23)c2cccnc12 | 0.907 (inactive) | 1.31 | 8040 | 8860 | -0.0169 (inactive) | -0.263 | -0.425 (inactive)
6 | Cc1nn(C)cc1-c1ccnc(NCC(C)Oc2cccnc2)n1 (stereo unspecified) | 0.898 (inactive) | 1.28 | 8650 | 9640 | -0.961 (inactive) | 0.57 | -0.525 (inactive)
7 | CC(C)(C)c1cn(C2CCN(C(=O)c3cnc4ccccc4n3)CC2)nn1 | 0.867 (inactive) | 1.26 | 7870 | 9080 | 0.15 (inactive) | -0.382 | -0.44 (inactive)
8 | CCc1c(C)[nH]n(-c2nn[nH]n2)c1=O | 0.897 (inactive) | 0.608 | 8110 | 9050 | -1.16 (inactive) | -0.864 | 0.055 (inactive)
9 | COc1ccc(OC)c2c1c(C)cc(=O)n2C | 0.823 (inactive) | 0.693 | 8060 | 9790 | -0.469 (inactive) | 0.131 | -0.615 (inactive)
10 | CC(C)(N)c1cn(C2CCN(c3nc(N)nc4nc[nH]c34)CC2)nn1 | 0.945 (inactive) | 0.882 | 9180 | 9720 | 1.11 (inactive) | -0.203 | -0.545 (inactive)
11 | COc1ccc(CN2CCN(c3nccc(-c4cn(C)nc4C)n3)CC2=O)cc1 | 0.778 (inactive) | 1.57 | 4640 | 5960 | 4.51 (active) | 2.53 | -0.37 (inactive)
12 | COc1cccc(Cc2noc(-c3nccc4ccccc34)n2)c1 | 0.933 (inactive) | 1.27 | 8090 | 8670 | 0.324 (inactive) | -0.0974 | -0.1 (inactive)
13 | CC(c1cccc(O)c1)N(C)C (stereo unspecified) | 0.895 (inactive) | 0.805 | 8630 | 9640 | -0.0784 (inactive) | -0.273 | 0.205 (inactive)
14 | Cc1nc2cc(C(=O)N(C)Cc3cc(-c4cccnc4)no3)ccc2s1 | 0.86 (inactive) | 2.36 | 6380 | 7420 | -0.957 (inactive) | -0.223 | -0.55 (inactive)
15 | Nc1nc(-c2ccoc2)c2[nH]cnc2n1 | 0.933 (inactive) | 1.81 | 9520 | 10200 | -0.0543 (inactive) | -0.319 | -0.485 (inactive)
16 | O=C(Nc1ccccc1)c1ccn[nH]1 | 0.856 (inactive) | 0.232 | 7620 | 8910 | -0.292 (inactive) | 0.207 | 0.49 (inactive)
17 | Cc1nc2ccc(-c3ncnc4sccc34)cc2c(=O)[nH]1 | 0.886 (inactive) | 1.29 | 9390 | 10600 | 0.107 (inactive) | 0.235 | -0.465 (inactive)
18 | Cc1cc(C)n(CCCNc2ncc(C)c(-c3cnn(C)c3)n2)n1 | 0.893 (inactive) | 1.21 | 8360 | 9370 | -0.406 (inactive) | 0.144 | -0.54 (inactive)
19 | Cn1nc(C(C)(C)C)cc1NC(=O)Nc1ccc(Cl)cc1 | 0.806 (inactive) | 1.05 | 7030 | 8720 | 1.19 (inactive) | -0.375 | 0.155 (inactive)

Row | Structure (SMILES) | fold change [1, 4] | fold change [1, 5] | cell count [1, 6] | cell count [1, 7] | z-score [2, 8] | z-score [2, 9] | z-score [3]
20 | O=C(Nc1c[nH]c2ccccc12)c1cc(-c2ccc(F)cc2)n[nH]1 | 0.84 (inactive) | 1.42 | 7140 | 8510 | -0.224 (inactive) | 0.73 | -0.56 (inactive)
21 | O=C(Cn1nc(Cc2ccccc2)c2ccccc2c1=O)NCCc1ccco1 | 0.937 (inactive) | 0.881 | 8560 | 9130 | 1.48 (inactive) | 0.664 | -0.33 (inactive)
22 | O=C(O)c1cccnc1Nc1ccc(Cl)cc1 | 1.17 (inactive) | 0.619 | 5660 | 4840 | -0.775 (inactive) | -0.287 | 0.845 (inactive)
23 | Nc1ccc(Sc2ccc(N3C(=O)c4ccc(N)cc4C3=O)cc2)cc1 | 0.816 (inactive) | 1.86 | 8200 | 10000 | 0.874 (inactive) | 0.253 | -0.975 (inactive)
24 | COc1cc(OC)c(-c2nnc3ccccn23)cc1OC | 0.917 (inactive) | 1.49 | 9720 | 10600 | -0.104 (inactive) | 0.208 | -0.52 (inactive)
25 | O=C(O)Cc1ccc(O)c([N+](=O)[O-])c1 | 0.901 (inactive) | 0.986 | 8450 | 9380 | 0.677 (inactive) | 0.189 | 1 (inactive)
26 | O=C(NN=Cc1cc(Br)c(O)c(Br)c1O)c1cccc(Br)c1 | 0.911 (inactive) | 0.461 | 2930 | 3220 | 1.44 (inactive) | 0.907 | -2.57 (inactive)
27 | Cc1nsc(NC(=O)N[C@@H]2CCCC[C@H]2c2ccccc2)n1 | 0.821 (inactive) | 1.15 | 7510 | 9150 | 0.535 (inactive) | -0.546 | 1.12 (inactive)
28 | NNC(=O)c1ccc(-c2ccccc2Cl)o1 | 0.826 (inactive) | 0.386 | 7740 | 9360 | 0.702 (inactive) | -0.293 | 0.765 (inactive)
29 | COc1cc(N=C(N)N=C(N)N)cc(OC)c1 | 0.901 (inactive) | 0.269 | 8210 | 9120 | 0.825 (inactive) | -0.341 | 0.61 (inactive)
30 | OC(CNCC(O)C1CCc2cc(F)ccc2O1)C1CCc2cc(F)ccc2O1 (stereo unspecified) | 1.62 (inactive) | 0.335 | 2500 | 1540 | 0.602 | 2.88 | -2.66 (inactive)
31 | O=c1ccc2ccccc2[nH]1 | 0.871 (inactive) | 0.441 | 8280 | 9510 | 1.28 (inactive) | 0.0217 | 0.98 (inactive)
32 | O=C(O)CCc1c(C(=O)O)[nH]c2cc(Cl)cc(Cl)c12 | 0.85 (inactive) | 0.683 | 8390 | 9880 | 0.688 (inactive) | 0.122 | 0.585 (inactive)
33 | Cc1ccc(Sc2cccc3nc(N)nc(N)c23)cc1 | 1.07 (inactive) | 0.775 | 3810 | 3570 | 0.0344 (inactive) | 0.646 | -2.52 (inactive)
34 | CC(C)n1cc(-c2cc(C(=O)N(C)Cc3cccnc3)c3ccc(F)cc3n2)cn1 | 0.916 (inactive) | 1.28 | 9850 | 10700 | -0.603 (inactive) | 1.43 | -0.355 (inactive)
35 | Cc1ccc2c(c1)N(Cc1nc(C(C)(C)C)no1)C(=O)CO2 | 1.19 (inactive) | 0.578 | 6310 | 5280 | -0.543 (inactive) | -0.423 | -0.52 (inactive)
36 | O=C1CN(c2ncnc3nc[nH]c23)CCN1Cc1cccc(F)c1 | 0.802 (inactive) | 2.49 | 7800 | 9720 | -0.258 (inactive) | -0.742 | -0.53 (inactive)
37 | Cc1csc(CNC(=O)Cc2csc(-c3ccccc3)n2)n1 | 0.931 (inactive) | 1.12 | 8110 | 8710 | 0.125 (inactive) | 0.0782 | -0.44 (inactive)
38 | COc1ccc(OC)c(-c2nc3ccccc3o2)c1 | 0.826 (inactive) | 1.28 | 6950 | 8410 | 0.0538 (inactive) | 0.572 | -0.51 (inactive)
